Experimental data taken from PubChem BioAssay AID1159580 (chemical genetic matrix, 2015).
Out of some 5,500 compounds screened, about 2,000 (36%) were called active. About 18% were inconclusive and are not listed. Rule as the data show it: active = normalized growth mostly below about 0.91 (no sharp cut-off); inconclusive = no clear call, values can overlap the other calls; inactive = mostly above about 0.92. The list shows a part of the results.

Experiment: chemical genetic growth profiling, strain panel (AID 1159580);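 also: tested at 20 µM; growth read once vehicle control cultures reached saturation at 30 °C; 1 = growth at the plate median or of vehicle wells; lower values mean less growth of the strain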
Conditions: growth OD

Measured: normalized growth

CC12CCC(CC1)C(C)(C)O2
inactive: S. cerevisiae deletion strains, locus YJL187C, strain SWE1 (second series), active compounds read low 1 | S. cerevisiae deletion strains, locus YJL187C, strain SWE1, active compounds read low 0.989 | S. cerevisiae deletion strains, locus YJR043C, strain POL32, active compounds read low 0.989 | S. cerevisiae deletion strains, locus YJR066W, strain TOR1, active compounds read low 0.94 | S. cerevisiae deletion strains, locus YKL009W, strain mrt4, active compounds read low 1.03 | S. cerevisiae deletion strains, locus YKL068W, active compounds read low 1.01 | S. cerevisiae deletion strains, locus YKL085W, strain MDH1 (second series), active compounds read low 1.01 | S. cerevisiae deletion strains, locus YKL085W, strain MDH1, active compounds read low 1.01 | S. cerevisiae deletion strains, locus YKL160W, strain elf1, active compounds read low 1 | S. cerevisiae deletion strains, locus YKR001C, strain vps1, active compounds read low 1.01 | S. cerevisiae deletion strains, locus YKR026C, strain gcn3, active compounds read low 0.977 | S. cerevisiae deletion strains, locus YKR091W, strain srl3, active compounds read low 0.993 | S. cerevisiae deletion strains, locus YLL001W, strain dnm1, active compounds read low 0.985 | S. cerevisiae deletion strains, locus YLL026W, active compounds read low 0.977 | S. cerevisiae deletion strains, locus YLL041C, strain sdh2, active compounds read low 0.974 | S. cerevisiae deletion strains, locus YLR027C, strain aat2, active compounds read low 0.97 | S. cerevisiae deletion strains, locus YLR039C, strain RIC1, active compounds read low 1.01 | S. cerevisiae deletion strains, locus YLR058C, strain SHM2, active compounds read low 1.01 | S. cerevisiae deletion strains, locus YLR102C, strain apc9, active compounds read low 1.01 | S. cerevisiae deletion strains, locus YLR113W, strain HOG1, active compounds read low 0.994 | S. cerevisiae deletion strains, locus YLR221C, strain rsa3, active compounds read low 0.98 | S. cerevisiae deletion strains, locus YLR258W, strain gsy2, active compounds read low 0.976 | S. cerevisiae deletion strains, locus YLR262C, strain YPT6 (second series), active compounds read low 1.03 | S. cerevisiae deletion strains, locus YLR262C, strain YPT6, active compounds read low 1 | S. cerevisiae deletion strains, locus YLR268W, strain sec22, active compounds read low 0.994 | S. cerevisiae deletion strains, locus YLR320W, strain mms22, active compounds read low 0.994 | S. cerevisiae deletion strains, locus YLR330W, strain CHS5, active compounds read low 1.01 | S. cerevisiae deletion strains, locus YLR342W, strain FKS1 (second series), active compounds read low 1.04 | S. cerevisiae deletion strains, locus YLR342W, strain FKS1, active compounds read low 0.974 | S. cerevisiae deletion strains, locus YLR357W, strain rsc2, active compounds read low 0.932 | S. cerevisiae deletion strains, locus YLR370C, strain arc18, active compounds read low 0.972 | S. cerevisiae deletion strains, locus YLR371W, strain rom2, active compounds read low 1.02 | S. cerevisiae deletion strains, locus YLR384C, strain iki3, active compounds read low 0.974 | S. cerevisiae deletion strains, locus YLR418C, strain cdc73, active compounds read low 1.05 | S. cerevisiae deletion strains, locus YML016C, strain PPZ1, active compounds read low 1.01 | S. cerevisiae deletion strains, locus YML032C, strain rad52, active compounds read low 1.02 | S. cerevisiae deletion strains, locus YML120C, strain ndi1, active compounds read low 0.988 | S. cerevisiae deletion strains, locus YML124C, strain tub3, active compounds read low 1.02 | S. cerevisiae deletion strains, locus YMR058W, strain fet3, active compounds read low 0.98 | S. cerevisiae deletion strains, locus YMR078C, strain ctf18, active compounds read low 1.01 | S. cerevisiae deletion strains, locus YMR125W, strain sto1, active compounds read low 0.977 | S. cerevisiae deletion strains, locus YMR129W, active compounds read low 0.992 | S. cerevisiae deletion strains, locus YMR205C, strain PFK2, active compounds read low 0.99 | S. cerevisiae deletion strains, locus YMR223W, strain ubp8, active compounds read low 1.03 | S. cerevisiae deletion strains, locus YMR231W, strain pep5, active compounds read low 0.957 | S. cerevisiae deletion strains, locus YMR307W, strain GAS1, active compounds read low 0.998 | S. cerevisiae deletion strains, locus YNL067W, strain RPL9B, active compounds read low 1 | S. cerevisiae deletion strains, locus YNL071W, strain lat1, active compounds read low 0.984 | S. cerevisiae deletion strains, locus YNL183C, strain NPR1, active compounds read low 0.907 | S. cerevisiae deletion strains, locus YNL209W, strain ssb2, active compounds read low 0.98 | S. cerevisiae deletion strains, locus YNL233W, strain BNI4, active compounds read low 1.01 | S. cerevisiae deletion strains, locus YNL248C, strain rpa49, active compounds read low 0.978 | S. cerevisiae deletion strains, locus YNL250W, strain rad50, active compounds read low 0.99 | S. cerevisiae deletion strains, locus YNL271C, strain bni1, active compounds read low 1.01 | S. cerevisiae deletion strains, locus YNL298W, strain CLA4, active compounds read low 1.02 | S. cerevisiae deletion strains, locus YNL307C, strain MCK1, active compounds read low 1.01 | S. cerevisiae deletion strains, locus YNL322C, strain KRE1 (second series), active compounds read low 0.967 | S. cerevisiae deletion strains, locus YNR049C, strain mso1, active compounds read low 0.983 | S. cerevisiae deletion strains, locus YNR052C, strain pop2, active compounds read low 1.01 | S. cerevisiae deletion strains, locus YOL012C, strain htz1 0.871 | S. cerevisiae deletion strains, locus YOL147C, strain pex11, active compounds read low 1.01 | S. cerevisiae deletion strains, locus YOR001W, strain rrp6, active compounds read low 0.98 | S. cerevisiae deletion strains, locus YOR061W, strain CKA2, active compounds read low 1.01 | S. cerevisiae deletion strains, locus YOR069W, strain VPS5, active compounds read low 1 | S. cerevisiae deletion strains, locus YOR070C, strain gyp1, active compounds read low 0.971 | S. cerevisiae deletion strains, locus YOR080W, strain dia2, active compounds read low 0.975 | S. cerevisiae deletion strains, locus YOR083W, strain WHI5, active compounds read low 0.992 | S. cerevisiae deletion strains, locus YOR106W, strain vam3, active compounds read low 0.954 | S. cerevisiae deletion strains, locus YOR136W, strain idh2, active compounds read low 1 | S. cerevisiae deletion strains, locus YOR144C, strain elg1, active compounds read low 1.01 | S. cerevisiae deletion strains, locus YOR184W, strain ser1, active compounds read low 1 | S. cerevisiae deletion strains, locus YOR231W, strain MKK1, active compounds read low 1.01 | S. cerevisiae deletion strains, locus YOR265W, strain rbl2, active compounds read low 0.999 | S. cerevisiae deletion strains, locus YOR270C, strain vph1, active compounds read low 1.02 | S. cerevisiae deletion strains, locus YOR290C, strain snf2, active compounds read low 0.979 | S. cerevisiae deletion strains, locus YOR316C, strain cot1, active compounds read low 1.02 | S. cerevisiae deletion strains, locus YPL051W, strain arl3, active compounds read low 0.973 | S. cerevisiae deletion strains, locus YPL055C, strain LGE1, active compounds read low 1.02 | S. cerevisiae deletion strains, locus YPL078C, strain atp4, active compounds read low 0.995 | S. cerevisiae deletion strains, locus YPL106C, strain sse1, active compounds read low 0.978 | S. cerevisiae deletion strains, locus YPL240C, strain hsp82, active compounds read low 0.968 | S. cerevisiae deletion strains, locus YPL256C, strain CLN2, active compounds read low 0.977 | S. cerevisiae deletion strains, locus YPR119W, strain clb2, active compounds read low 1.02 | S. cerevisiae deletion strains, locus YPR141C, strain kar3, active compounds read low 1.03 | S. cerevisiae deletion strains, locus YPR163C, strain tif3, active compounds read low 1.02 | S. cerevisiae deletion strains, locus YPR167C, strain met16, active compounds read low 1.02 | S. cerevisiae deletion strains, strain wtn01, active compounds read low 1.03 | S. cerevisiae strains, strain wild type, active compounds read low 1.01
